CHX counter = affects cycloheximide protein synthesis inhibition readout, counter-screen. max response, %. 300,000 compounds, 12% hits. cell reporter, cycloheximide protein synthesis inhibition counterscreen; in the data active = max response mostly above about 13%, no sharp cut-off; inactive = mostly below about 14%; also: read at 38.3 µM for the half of the compounds with a filed dose; 0% is about no effect
SARS PLpro yeast = inhibitors of SARS-CoV papain-like protease in yeast | S. cerevisiae expressing SARS-CoV PLpro, growth rescue | Potency, µM (series often up to 32.9 µM), inactives show top-dose activity, positive = growth rescue, hits mostly activators | 330,000 compounds, 0.19% hits | AID 485353; calls by dose curve; also: potency is read from the fitted curve at half-maximal effect; 0% is about no effect; nearly all actives have a fitted effect of over 55% in size
Shiga toxin inh = Shiga toxin inhibition; Vero cells, Shiga toxin protein synthesis inhibition reporter; inhibition, % at 38.7 µM; 290,000 compounds, 9.2% hits; in the data active = inhibition mostly above about 28%, no sharp cut-off; inactive = mostly below about 43%; also: 0% is about no effect
Pf growth 96h = P. falciparum growth inhibition at 96 hour, primary screen for plastid delayed-death inhibitors; P. falciparum luciferase reporter growth, 96 h; Potency, µM (doses to about 28.7 µM), without a hit: top-dose activity change, negative = inhibition, usual class: inhibitors; 320,000 compounds, 6.9% hits; also: potency is read from the fitted curve at half-maximal effect; % is scaled to controls: 0 for no effect and ±100 for the full control effect
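P. falciparum expressing integrated firefly luciferase, in erythrocytes at 2% hematocrit, 0.05% parasitemia, incubated with compounds 96 h at 37 C, 5% CO2. Growth inhibition read as loss of luminescence; two-generation exposure targets delayed-death apicoplast inhibitors.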
Pf growth 48h = P. falciparum growth inhibition at 48 hours (one generation); P. falciparum luciferase growth in erythrocytes, 48 h; 310,000 compounds, 5.9% hits; Potency, µM (doses to about 28.7 µM), for the others: at the top dose activity change, negative = inhibition, usual class: inhibitors; also: potency is read from the fitted curve at half-maximal effect; % is scaled to controls: 0 for no effect and ±100 for the full control effect
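In quantitative HTS format, infected erythrocytes bearing luciferase-reporter parasites were treated for a single generation at 37 C. Luminescence after adding detection reagent served as the growth measure.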
AMA1-RON2 inh = disrupts binding of P. falciparum AMA1 to RON2. AlphaScreen AMA1-biotinylated RON2 peptide binding. Potency, µM (series often up to 58.2 µM), for inactives: top-dose activity change, negative = inhibition, hits mostly inhibitors. 360,000 compounds, 0.2% hits;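 also: potency is read from the fitted curve at half-maximal effect; 0% = vehicle wells and -100% = peptide control; nearly all actives have a fitted effect of over 45% in size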
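AMA1 (3D7) with his tag at 25 nM final met compounds first, then biotinylated RON2 peptide at 25 nM; detection used donor plus acceptor beads, 10 µg/mL apiece, read by AlphaScreen after 30 min at room temperature.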
Active calls of the source: *; i = inactive; ? = inconclusive; · = no result shown; [ ] = remark or other dose. Shown are actives, neighbours in structure and some others; about 19% of the full set was active somewhere. Unless noted, calls follow the shape of the dose curve; as a rule, active = well fitted curve in the direction sought with a large enough effect; inconclusive = small, poorly fitted or top-dose-only effect, or another doubt; inactive = no such curve, though single readings can be large; an effect the other way counts as inactive or inconclusive.

SMILES	CHX counter	SARS PLpro yeast	Shiga toxin inh	Pf growth 96h	Pf growth 48h	AMA1-RON2 inh
Cc1ccc(-c2nn(-c3cccc(F)c3)cc2CNCc2cccnc2)o1	10*	-1%	27	26%	?	-5%
CCN(CC)CCNC(=O)C1c2cc(OC)c(OC)cc2C(=O)N(C)C1c1cccs1 (stereo not drawn)	-2	-3%	-3	?	17%	9%
CC1(C)CC(=O)C=C(c2cccc(Br)c2)C1	·	-1%	·	?	-1%	-4%
O=C(Nc1nccs1)c1cn(-c2ccccc2)nc1-c1ccccc1	5	?	23	·	·	-10%
Cc1ccc(OCC(=O)O/N=C(\N)c2ccncc2)cc1C	29*	-9%	54*	-14%	57%	10%
C=C1CCN(C(C)C(=O)O)S(=O)(=O)c2ccccc21 (stereo not drawn)	-8	0%	-10	-3%	16%	6%
CN1CCN(c2ncnc3c2ncn3[C@H]2CN(Cc3ccc(F)cc3)C[C@@H](CO)O2)CC1	·	·	·	·	·	-4%
N/C(=N\OC(=O)CSc1ccccc1)c1cccc([N+](=O)[O-])c1	33*	-28%	15	33%	33%	-13%
COc1ccc(CN=CC2=C(O)CC(C)(C)CC2=O)cc1	23*	-10%	40	-7%	·	-8%
Cc1ccc(S(=O)(=O)/N=C(/c2ccc(F)cc2)N2CCCCC2)cc1	-3	-1%	-11	?	-7%	3%
CN(C)C1(CNC(=O)C2CCN(S(=O)(=O)c3cccc(C(F)(F)F)c3)CC2)CCCCC1	-3	-1%	19	?	?	0%
CCCCc1c(O)nc(SCC(=O)N2CCCCC2)[nH]c1=O	17*	1%	65	37%	22%	17%
COc1ccc(C2=NOC(CNC(N)=S)C2)cc1 (stereo not drawn)	36*	-3%	57*	2.6µM*	i	-4%
Cn1cnnc1SCC(=O)NNC(=O)c1ccc(Cl)cc1	-3	17%	-15	-9%	11%	5%
COc1cccc(C#Cc2c(C=O)n(C)c3ccccc23)c1	·	10%	·	?	13µM*	203%
Cc1ccccc1-c1ncc(CN2CCN(C3CCCC3)C(CCO)C2)cn1 (stereo not drawn)	7	1%	39	2%	-4%	4%
Cn1nc(-c2ccc(C(=O)N3CCN(Cc4ccccc4)CC3)cc2)c2ccccc2c1=O	-2	-3%	-13	13µM*	·	4%
CCc1nc(Nc2ccc(N3CCN(C(C)=O)CC3)cc2)c2oc3ccccc3c2n1	18*	-6%	-4	32%	10µM*	-12%
C(=N\N1CCOCC1)/c1cn(-c2ccccc2)nc1-c1ccccc1	22*	-10%	35	32%	9%	-21%
Cc1cc(NC(=O)Cc2ccccc2)no1	-1	13%	-11	?	-9%	-13%
O=C(NCCc1ccccc1F)C1CCCN1S(=O)(=O)c1ccc2ccccc2c1 (stereo not drawn)	21*	-32%	34	48%	?	-6%
CCn1c2ccccc2c2nn(C)c(=N)nc21	-3	-1%	-12	·	?	-3%
Cc1c2c(n3c(nc4ccccc43)c1C#N)N(CCCN(C)C)CC2	3	0%	-4	1%	-16%	2%
COc1ccc(-c2nnc(SCC(=O)Nc3ccc(C)cc3)n2C)cc1	-3	?	-15	5.2µM*	-12%	-1%
COc1ccc(C2=NCCn3c2c2ccc(C(F)(F)F)cc2[n+]3[O-])cc1	·	2%	·	22%	?	82%
SMILES	CHX counter	SARS PLpro yeast	Shiga toxin inh	Pf growth 96h	Pf growth 48h	AMA1-RON2 inh
Cc1nc2ccc3nc(NC(=O)c4ccc5c(c4)OCCO5)sc3c2s1	12*	-9%	-13	·	78%	15%
Fc1ccc2nc(Nc3nc4cc5c(cc4s3)OCO5)sc2c1	59*	-35%	80*	252%	174%	16%
COc1ccc(C(=O)N2CCCC(N3CCN(c4ccccc4F)CC3)C2)c(OC)n1 (stereo not drawn)	-1	1%	2	13µM*	-3%	3%
O=C(CSc1nnc2ccccn12)Nc1ccc2c(c1)OCCO2	26*	-5%	130*	44%	322%	17%
Cc1onc(-c2ccccc2)c1C(=O)OCC(=O)N1CCCCC1	·	·	·	·	·	6%
Cc1nc(-c2ccc(NC(=O)/C=C\C(=O)O)cc2)cs1	18*	-1%	50*	12%	50%	9%
Cc1cc(NS(=O)(=O)c2ccc(NC(=O)CSc3nc4ncccc4[nH]3)cc2)nc(C)n1	-3	0%	-9	3%	-3%	-4%
COc1ccc(/C=C/C(=O)Nc2ccc(NC(C)=O)cc2)cc1S(=O)(=O)N1CCOCC1	2	0%	17	?	?	-8%
Cc1cccc(Nc2nnc(SCc3cn4ccsc4n3)s2)c1	20*	3%	22	5.9µM*	9.3µM*	-12%
CCNC(=O)C/C(C)=N/NC(=O)C(=O)Nc1ccc(CC)cc1	26*	0%	37	0%	70%	88%
COc1cc(OC)c(-c2nc3ccccc3s2)cc1OC	24*	-3%	33*	?	-12%	0%
NS(=O)(=O)c1ccc(CCNC(=O)c2ccc(Br)s2)cc1	-1	14%	-12	65%	7%	24%
Cc1ccc(-n2nc3c(N4CCC(C(=O)NCc5cccc(F)c5)CC4)nnc(C)c3c2C)cc1	-3	-2%	-2	4.1µM*	?	?
CC(C)(C)c1ccc(C2C(C(=O)c3ccco3)=C(O)C(=O)N2CC2CCCO2)cc1 (stereo not drawn)	-3	1%	-8	16%	14%	-9%
Cc1[nH]nc(C(=O)NN=Cc2ccccc2Cl)c1N=NN(C)C	·	·	·	·	·	3%
O=C(Nc1cc2ccccc2oc1=O)c1ccccc1	31*	-4%	87*	11%	386%	2%
CC(=O)Nc1ccc(-c2cc(-c3ccccc3)nc(-c3ccccc3)n2)cc1	5	10%	-4	1.3µM*	?	8%[2.32 µM]
CC1CCc2c(C(=O)Nc3ccccn3)csc2C1 (stereo not drawn)	47*	-23%	70*	100%	182%	-9%
CCC(C)c1ccccc1N1CC(C(=O)Nc2cc(S(=O)(=O)N3CCOCC3)ccc2OC)CC1=O (stereo not drawn)	·	·	·	·	·	-2%
Cc1ccc(S(=O)(=O)NCc2ccncc2)cc1	-4	1%	-7	4%	·	-11%
CC1(C)CC(=NNC(=O)c2n[nH]c3c2CCC3)CC(C)(C)N1	-3	0%	-12	?	16%	82%
Cc1sc(N2CCN(S(=O)(=O)c3ccc4c(c3)NC(=O)CO4)CC2)nc1-c1ccccc1	-9	-11%	-4	9.3µM*	?	0%
